Measured values taken from PubChem BioAssay (NCI).
The panel holds about 79,000 compounds, 15% with a hit somewhere; the sample as a whole holds those more often. Unmarked numbers belong to inactive results. The source made the active and inactive calls. Rule as the data show it: active = growth inhibition above about 70%; inactive = the rest.

How the values were obtained:
[1] = NCI Yeast Anticancer Drug Screen. Data for the sgs1 strain (AID 173);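 also: 0% = growth of vehicle-only control cultures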; settings: S. cerevisiae sgs1 mutant, active compounds read high
Summary of the method: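 Yeast mutant strains carrying defined defects in DNA damage repair or cell cycle control were exposed to test compounds. Growth inhibition was scored against vehicle-treated controls.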

[2] = NCI Yeast Anticancer Drug Screen. Data for the mlh1 rad18 strain (AID 175); settings: S. cerevisiae mlh1 rad18 strain growth inhibition, active compounds read high
Summary of the method: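 Growth inhibition of the yeast strain was measured after compound exposure and expressed relative to vehicle-treated controls. The strain carries defined defects in DNA damage repair.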

[3] = NCI Yeast Anticancer Drug Screen. Data for the rad18 strain (AID 177); settings: S. cerevisiae rad18 mutant growth inhibition, active compounds read high
Summary of the method: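 Yeast carrying a defined DNA damage repair alteration were exposed to compounds. Growth inhibition was expressed relative to vehicle-treated controls.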

[4] = NCI Yeast Anticancer Drug Screen. Data for the rad52 strain (AID 147);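 also: 0% = growth of vehicle-treated control cultures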; settings: S. cerevisiae rad52 mutant growth inhibition, active compounds read high
Summary of the method: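 Yeast strain carrying a DNA damage repair alteration was exposed to test compounds. Growth inhibition was measured relative to vehicle-treated controls.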

[5] = NCI Yeast Anticancer Drug Screen. Data for the wt1 strain (AID 149);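 also: 0% = growth of vehicle-treated wt1 cultures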; settings: S. cerevisiae wt1 strain (SPY 50644) growth inhibition, active compounds read high
Summary of the method: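 Compounds are added to wt1 yeast cultures. Growth is then measured. Inhibition is expressed relative to vehicle-treated controls.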

[6] = NCI Yeast Anticancer Drug Screen. Data for the rad50EPP+ strain (AID 151);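 also: 0% = growth of vehicle-treated control cultures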; settings: S. cerevisiae rad50 mutant strain, active compounds read high
Summary of the method: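 Yeast strain carrying rad50 alteration (rad50EPP+) exposed to compounds; growth inhibition measured relative to vehicle-treated controls.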

[7] = NCI Yeast Anticancer Drug Screen. Data for the rad50 strain (AID 155);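 also: 0% = growth of vehicle-only cultures of the same strain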; settings: S. cerevisiae rad50 strain growth inhibition, active compounds read high
Summary of the method: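 Inhibition values express reduced yeast growth in compound-treated cultures relative to vehicle-treated controls.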

[8] = NCI Yeast Anticancer Drug Screen. Data for the mec2-1 strain (AID 157); settings: S. cerevisiae mec2-1 strain, active compounds read high
Summary of the method: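 mec2-1 yeast strain, carrying an alteration in DNA damage repair or cell cycle control, was exposed to compounds; growth inhibition was measured relative to vehicle-treated controls.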

[9] = NCI Yeast Anticancer Drug Screen. Data for the rad14 strain (AID 159);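 also: 0% = growth of vehicle-treated control cultures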; settings: S. cerevisiae rad14 strain growth inhibition, active compounds read high
Summary of the method: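 A mutant yeast strain defective in DNA damage repair is treated with compound; inhibition of its growth is scored against untreated, vehicle-exposed cultures.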

[10] = NCI Yeast Anticancer Drug Screen. Data for the sgs1 mgt1 strain (AID 161);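 also: 0% = growth of cultures given vehicle only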; settings: S. cerevisiae sgs1 mgt1 strain, active compounds read high
Summary of the method: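 This yeast growth screen uses a strain with defined DNA-repair lesions; compound-treated growth is compared with vehicle-treated growth.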

[11] = NCI Yeast Anticancer Drug Screen. Data for the CLN2oe strain (AID 163);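 also: 0% = growth of vehicle-only control cultures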; settings: S. cerevisiae CLN2oe strain, active compounds read high
Summary of the method: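 Yeast cells carrying a defined cell-cycle control alteration were exposed to test compounds. Growth inhibition was scored against vehicle-treated control cultures.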

[12] = NCI Yeast Anticancer Drug Screen. Data for the cln2 rad14 strain (AID 165);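 also: 0% = growth equal to vehicle treated cultures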; settings: S. cerevisiae cln2 rad14 strain, active compounds read high
Summary of the method: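 Yeast carrying cln2 and rad14 alterations (cell cycle control and DNA damage repair) were exposed to compounds. Growth inhibition was measured against vehicle-treated controls.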

[13] = NCI Yeast Anticancer Drug Screen. Data for the bub3 strain (AID 167); settings: S. cerevisiae bub3 mutant strain, active compounds read high
Summary of the method: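 Steps: expose the mutant yeast strain to compound; grow alongside vehicle-treated cultures; measure growth; express inhibition against the vehicle cultures.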

[14] = NCI Yeast Anticancer Drug Screen. Data for the wt2 strain (AID 169);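 also: 0% = growth of vehicle-treated yeast cultures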; settings: S. cerevisiae wt2 strain growth inhibition, active compounds read high
Summary of the method: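 Yeast cells were exposed to test compounds, and growth inhibition was measured relative to vehicle-treated controls.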

[15] = NCI Yeast Anticancer Drug Screen. Data for the mlh1 strain (AID 171);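 also: 0% = growth of vehicle-treated control cultures of the same strain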; settings: S. cerevisiae mlh1 strain growth inhibition, active compounds read high
Summary of the method: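 Yeast carrying a defined genetic alteration in DNA damage repair or cell cycle control were exposed to test compounds. Growth inhibition was measured relative to vehicle-treated controls.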

[16] = at 5.0 µM (retest, dose inferred, filed as 0.5)
[17] = at 50.0 µM (retest, dose inferred, filed as 5.0)

Structure (SMILES): Cc1ccc(Nc2c3c(c(C#N)c4nc5ccccc5n24)CCCC3)cc1
- growth inhibition ([1]; at 1.2 µM): 30%
- growth inhibition ([1]; at 3.7 µM): 34%
- growth inhibition ([1]; at 11.0 µM): 29%
- growth inhibition ([1]; at 33.0 µM): 77% (active)
- growth inhibition ([1]; at 100.0 µM): 81% (active)
- growth inhibition [2, 16]: 28%
- growth inhibition [2, 17]: 68%
- growth inhibition ([2]; at 50.0 µM): 6.1%
- growth inhibition ([3]; at 1.2 µM): 6%
- growth inhibition ([3]; at 3.7 µM): 27%
- growth inhibition ([3]; at 11.0 µM): 38%
- growth inhibition ([3]; at 33.0 µM): 75% (active)
- growth inhibition ([3]; at 100.0 µM): 72% (active)

Structure (SMILES): O=C(Nc1ccc2c(c1)Cc1c-2ccc([N+](=O)[O-])c1F)C(F)(F)F
- growth inhibition ([4]; at 1.2 µM): 4%
- growth inhibition ([4]; at 3.7 µM): 4%
- growth inhibition ([4]; at 11.0 µM): 5%
- growth inhibition ([4]; at 33.0 µM): 5%
- growth inhibition ([4]; at 100.0 µM): 3%
- growth inhibition ([5]; at 1.2 µM): 2%
- growth inhibition ([5]; at 3.7 µM): 3%
- growth inhibition ([5]; at 11.0 µM): 7%
- growth inhibition ([5]; at 33.0 µM): 4%
- growth inhibition ([5]; at 100.0 µM): 3%
- growth inhibition ([6]; at 1.2 µM): 9%
- growth inhibition ([6]; at 3.7 µM): 0%
- growth inhibition ([6]; at 11.0 µM): 6%
- growth inhibition ([6]; at 33.0 µM): 11%
- growth inhibition ([6]; at 100.0 µM): 20%
- growth inhibition ([7]; at 1.2 µM): 2%
- growth inhibition ([7]; at 3.7 µM): 4%
- growth inhibition [7, 16]: 2%
- growth inhibition ([7]; at 11.0 µM): 4%
- growth inhibition ([7]; at 33.0 µM): 3%
- growth inhibition [7, 17]: 11%
- growth inhibition ([7]; at 50.0 µM): 2.95%
- growth inhibition ([7]; at 100.0 µM): 4%
- growth inhibition ([8]; at 1.2 µM): -1%
- growth inhibition ([8]; at 3.7 µM): 0%
- growth inhibition [8, 16]: -17%
- growth inhibition ([8]; at 11.0 µM): -1%
- growth inhibition ([8]; at 33.0 µM): 1%
- growth inhibition [8, 17]: -11%
- growth inhibition ([8]; at 50.0 µM): 1.35%
- growth inhibition ([8]; at 100.0 µM): 2%
- growth inhibition ([9]; at 1.2 µM): 1%
- growth inhibition ([9]; at 3.7 µM): 1%
- growth inhibition ([9]; at 11.0 µM): 0%
- growth inhibition ([9]; at 33.0 µM): 2%
- growth inhibition ([9]; at 100.0 µM): 2%
- growth inhibition [10, 16]: 23%
- growth inhibition [10, 17]: 19%
- growth inhibition ([10]; at 50.0 µM): -3.05%
- growth inhibition ([11]; at 1.2 µM): -2%
- growth inhibition ([11]; at 3.7 µM): -3%
- growth inhibition ([11]; at 11.0 µM): -4%
- growth inhibition ([11]; at 33.0 µM): -11%
- growth inhibition ([11]; at 100.0 µM): -4%
- growth inhibition [12, 16]: 4%
- growth inhibition [12, 17]: 7%
- growth inhibition ([12]; at 50.0 µM): -10.7%
- growth inhibition ([13]; at 1.2 µM): -2%
- growth inhibition ([13]; at 3.7 µM): 1%
- growth inhibition [13, 16]: -4%
- growth inhibition ([13]; at 11.0 µM): 1%
- growth inhibition ([13]; at 33.0 µM): 1%
- growth inhibition [13, 17]: 12%
- growth inhibition ([13]; at 50.0 µM): 8.35%
- growth inhibition ([13]; at 100.0 µM): -4%
- growth inhibition ([1]; at 1.2 µM): 1%
- growth inhibition ([1]; at 3.7 µM): 3%
- growth inhibition ([1]; at 11.0 µM): -1%
- growth inhibition ([1]; at 33.0 µM): 1%
- growth inhibition ([1]; at 100.0 µM): 3%
- growth inhibition [2, 16]: 62%
- growth inhibition [2, 17]: 79% (active)
- growth inhibition ([2]; at 50.0 µM): 18.4%
- growth inhibition ([3]; at 1.2 µM): 4%
- growth inhibition ([3]; at 3.7 µM): 0%
- growth inhibition ([3]; at 11.0 µM): -25%
- growth inhibition ([3]; at 33.0 µM): 5%
- growth inhibition ([3]; at 100.0 µM): 9%

Structure (SMILES): c1ccc(N2N=C3N(c4ccccc4)C2N3c2ccccc2)cc1
- growth inhibition ([4]; at 1.2 µM): -19%
- growth inhibition ([4]; at 3.7 µM): -14%
- growth inhibition ([4]; at 11.0 µM): 4%
- growth inhibition ([4]; at 33.0 µM): 57%
- growth inhibition ([4]; at 100.0 µM): 93% (active)
- growth inhibition ([5]; at 1.2 µM): -46%
- growth inhibition ([5]; at 3.7 µM): -41%
- growth inhibition ([5]; at 11.0 µM): -16%
- growth inhibition ([5]; at 33.0 µM): 34%
- growth inhibition ([5]; at 100.0 µM): 93% (active)
- growth inhibition ([6]; at 1.2 µM): -13%
- growth inhibition ([6]; at 3.7 µM): -8%
- growth inhibition ([6]; at 11.0 µM): -5%
- growth inhibition ([6]; at 33.0 µM): 6%
- growth inhibition ([6]; at 100.0 µM): 1%
- growth inhibition ([7]; at 1.2 µM): 1%
- growth inhibition ([7]; at 3.7 µM): 7%
- growth inhibition [7, 16]: 43%
- growth inhibition ([7]; at 11.0 µM): 26%
- growth inhibition ([7]; at 33.0 µM): 70% (active)
- growth inhibition [7, 17]: 97% (active)
- growth inhibition ([7]; at 50.0 µM): 81% (active)
- growth inhibition ([7]; at 100.0 µM): 92% (active)
- growth inhibition ([8]; at 1.2 µM): -19%
- growth inhibition ([8]; at 3.7 µM): -22%
- growth inhibition [8, 16]: 35%
- growth inhibition ([8]; at 11.0 µM): 3%
- growth inhibition ([8]; at 33.0 µM): 44%
- growth inhibition [8, 17]: 98% (active)
- growth inhibition ([8]; at 50.0 µM): 69.2%
- growth inhibition ([8]; at 100.0 µM): 93% (active)
- growth inhibition [10, 16]: -16%
- growth inhibition [10, 17]: 57%
- growth inhibition ([10]; at 50.0 µM): 81% (active)
- growth inhibition ([11]; at 1.2 µM): -12%
- growth inhibition ([11]; at 3.7 µM): -7%
- growth inhibition ([11]; at 11.0 µM): -10%
- growth inhibition ([11]; at 33.0 µM): 51%
- growth inhibition ([11]; at 100.0 µM): 92% (active)
- growth inhibition [12, 16]: 28%
- growth inhibition [12, 17]: 75% (active)
- growth inhibition ([12]; at 50.0 µM): 59.5%
- growth inhibition ([13]; at 1.2 µM): -6%
- growth inhibition ([13]; at 3.7 µM): -1%
- growth inhibition [13, 16]: 28%
- growth inhibition ([13]; at 11.0 µM): 29%
- growth inhibition ([13]; at 33.0 µM): 80% (active)
- growth inhibition [13, 17]: 81% (active)
- growth inhibition ([13]; at 50.0 µM): 82.5% (active)
- growth inhibition ([13]; at 100.0 µM): 92% (active)
- growth inhibition ([14]; at 1.2 µM): -17%
- growth inhibition ([14]; at 3.7 µM): -7%
- growth inhibition ([14]; at 11.0 µM): 1%
- growth inhibition ([14]; at 33.0 µM): 44%
- growth inhibition ([14]; at 100.0 µM): 94% (active)
- growth inhibition ([15]; at 1.2 µM): -28%
- growth inhibition ([15]; at 3.7 µM): -22%
- growth inhibition ([15]; at 11.0 µM): -7%
- growth inhibition ([15]; at 33.0 µM): 37%
- growth inhibition ([15]; at 100.0 µM): 93% (active)
- growth inhibition ([1]; at 1.2 µM): 2%
- growth inhibition ([1]; at 3.7 µM): -29%
- growth inhibition ([1]; at 11.0 µM): 2%
- growth inhibition ([1]; at 33.0 µM): 41%
- growth inhibition ([1]; at 100.0 µM): 93% (active)
- growth inhibition [2, 16]: 38%
- growth inhibition [2, 17]: 99% (active)
- growth inhibition ([2]; at 50.0 µM): 77.5% (active)
